# Data published in PubChem BioAssay AID493201 (National Center for Advancing Translational Sciences (NCATS), 2011).
# Records with an inconclusive call do not appear. Entries that show only a call come without a potency. Activity calls are given as the source filed them. Calls come from the whole dose curve; as a rule, active = well fitted activation curve with a large enough effect; inconclusive = small, poorly fitted or top-dose-only effect; inactive = no such curve, though single readings can be large or run the other way.
# Assay: qHTS Assay for Identifying a Potential Treatment of Ataxia-Telangiectasia: Secondary assay (no NCS) hit validation;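 note: phosphorylated KAP1 signal as a proxy for ATM-like kinase activity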
# Settings: A-T patient fibroblasts, AlphaLISA, no DNA damage added, 90 min; series mostly up to 76.9 µM
# Method in brief: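 hTERT-immortalized A-T patient fibroblasts (F2112), 500 cells/well, exposed to compounds at up to 76.7 uM final without NCS at 37C. KAP-1 phosphorylation measured by AlphaLISA after lysis and 6 h detection at 25C.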
# Potency is the fitted concentration of half-maximal effect.
row,SMILES,Potency
1,COc1ccc(CNC(=O)COc2cccnc2[N+](=O)[O-])cc1OC,inactive
2,CCC[C@H]1CCCC/C=C\CCCC(=O)OCCN1C(=O)OC(C)(C)C,inactive
3,CCOc1cc(/C=C/c2nc3ccccc3c(=O)[nH]2)ccc1O,inactive
4,O=C1NC(NS(=O)(=O)c2ccc(Cl)cc2)(C(F)(F)F)C(=O)N1CCc1ccccc1 (centres undefined),inactive
5,CC(=O)c1sc2nc(C)c3c(c2c1N)CCCC3,inactive
6,COc1ccc(C(=O)/C=C/C(=O)N(CC(=O)NC2CCCCC2)Cc2ccccc2)c(O)c1,inactive
7,O=C(c1nn2c(C(F)(F)F)cc(-c3ccc(F)cc3)nc2c1Cl)N1CCOCC1,inactive
8,Nc1nc2ccccc2cc1-c1cccs1,inactive
9,COC(=O)Cc1ccc(NC(=S)NCCSc2ccc(Cl)cc2)cc1,inactive
10,O=C(c1ccc(F)cc1)c1ccc(N2CCCCC2)cc1,inactive
11,O=C(O)c1nccnc1C(=O)Nc1ccccc1-c1ccccc1,inactive
12,CCOC(=O)CNS(=O)(=O)Cc1ccccc1,inactive
13,O=C1C2C3C=CC(CC3)C2C(=O)N1c1cccc(Br)c1 (centres undefined),inactive
14,CC(C)(C)NC(=O)c1cccc2c1-c1ccccc1C2=O,inactive
15,CCC(C)Nc1nc(N)c([N+](=O)[O-])c(NCCO)n1 (centres undefined),inactive
16,Cc1ccc(C(=O)c2c(C)oc3c2C(=O)C(=O)c2ccccc2-3)cc1,inactive
17,Cc1cc(C)n2nc(C(=O)OCCOc3ccc(F)cc3)nc2n1,58.2 µM (active)
18,CN(C)C(=O)c1nc2ccc(Cl)cn2c1CNCc1cccc(OC(F)(F)F)c1,inactive
19,O=c1c(-c2ccc(Cl)cc2)c[nH]n1-c1ccccc1,inactive
